According to PubChem BioAssay (NCI):
This is part of a sample that, as a whole, favours compounds with a hit. Of some 83,000 tested, about 20% had one in any assay.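 Plates (96-well) were seeded with cells, treated with compound at one concentration, and incubated for 48 hours before percent growth was determined.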 A number with no mark means an inactive call. Active and inactive are the calls of the source. Rule for the calls: active = growth percent below 10; inactive = the rest.

Tests used:
Assay in all cases: NCI-60 one-dose screen, 48 h (100 = growth as untreated, 0 = no growth, -100 = all killed)
Details in all cases: 10 µM
[1] = test system: SR leukemia
[2] = test system: RPMI-8226 leukemia
[3] = test system: OVCAR-8 ovarian
[4] = test system: OVCAR-5 ovarian
[5] = test system: OVCAR-4 ovarian
[6] = test system: SK-OV-3 ovarian
[7] = test system: IGROV1 ovarian
[8] = test system: OVCAR-3 ovarian
[9] = test system: HS 578T breast
[10] = test system: NCI/ADR-RES ovarian

Row | SMILES | growth [1] | growth [2] | growth [3] | growth [4] | growth [5] | growth [6] | growth [7] | growth [8] | growth [9] | growth [10]
1 | CC(=O)c1cc(C(=O)c2ccc3c(c2)NC(=O)CO3)n2ccc3ccccc3c12 | 63.2% | 62.7% | 50.3% | 85.7% | 47.9% | 108% | 96.2% | 118% | 63.1% | 69%
2 | O=C(NO)c1ccc(CNC(=O)[C@H]2Cc3c([nH]c4ccccc34)[C@H](c3ccccc3)N2)cc1 | 23.8% | 15.1% | 24.7% | 15.3% | 53.7% | -3.43% (active) | 46.9% | 22.7% | 17.3% | 63%
3 | N#Cc1ccc(-c2nn(-c3ccc(C(=O)O)cc3)cc2CNc2cc(Cl)cc(Cl)c2)cc1 | 36.5% | 21.6% | 47.6% | 84% | 65.4% | 126% | 52.5% | 45.7% | 50.2% | 17.2%
4 | CC(=O)c1cc(C(=O)N2c3ccccc3Sc3ccccc32)n2ccc(C)cc12 | 6.72% (active) | 19.8% | 45.9% | 66.8% | 51.7% | 99.8% | 37.1% | 58% | 53.7% | 18.4%
5 | O=C(CSc1nnc(-c2c[nH]c3ccccc23)n1-c1ccccc1)Nc1ccc(C(=O)/C=C/c2ccc(Br)cc2)cc1 | 72.3% | 7.63% (active) | 95.6% | 93.3% | 91.2% | 88.3% | 80.5% | 81% | 82.2% | 94.9%
6 | COc1ccc(C(=O)Nc2sc3c(c2C#N)CCC(=O)C3)cc1C(F)(F)F | 0.622% (active) | 4.37% (active) | 2.79% (active) | 35.3% | 21.7% | -3.75% (active) | 13.7% | -6.94% (active) | -11.7% (active) | -44.7% (active)
7 | O=C(Nc1cccc([N+](=O)[O-])c1)Nc1cccc([N+](=O)[O-])c1 | 88.7% | 31.9% | 88.7% | 94.1% | 73.6% | 129% | 88.6% | 60.7% | 92.5% | 65.4%
8 | O=c1[nH]c2ccccc2cc1CSc1ccc(Nc2nccc(-c3ccc4c(c3)OCO4)n2)cc1 | 81.7% | 81.3% | 75% | 98.3% | 27% | 116% | 103% | 50.7% | 41.3% | 83.7%
9 | CN(C)c1ccc(/C=C/c2nc3ccccc3c(=O)n2CC(=O)Nc2ccc(Cl)cc2)cc1 | 81.2% | 88.1% | 2.8% (active) | 75.4% | 7.27% (active) | 84.8% | 88.3% | 42.2% | 17.1% | 22.4%
10 | O/N=C(\CSc1nnc(-c2c[nH]c3ccccc23)n1-c1ccccc1)c1ccc(Cl)cc1 | 12.8% | -13.4% (active) | 6.37% (active) | -43.4% (active) | -81.3% (active) | -1.58% (active) | -34.1% (active) | 34.2% | -31.7% (active) | -70.2% (active)
11 | O=C(CNc1nc(-c2ccccc2)cs1)Nc1ccc(Cl)cc1[N+](=O)[O-] | 7.61% (active) | 1.75% (active) | 10.8% | -52.2% (active) | 15.5% | -6.03% (active) | 8.13% (active) | -31.9% (active) | -18.3% (active) | -30.7% (active)
12 | O=C1N/C(=N\c2nccs2)S/C1=C\c1cccs1 | 16.4% | 19.5% | 31.3% | 49.1% | 30.9% | 39.3% | 31.5% | 44.2% | 49.9% | -0.769% (active)
13 | COc1ccc(C2NC(=S)NC(C)=C2C(=O)OC(C)C)cc1OC (stereo not given) | 101% | 104% | 106% | 105% | 99.3% | 135% | 109% | 113% | 89.8% | 102%
14 | O=C(Nc1ccc(Cl)c([N+](=O)[O-])c1)Nc1ccc(Cl)c([N+](=O)[O-])c1 | 12.4% | -20.5% (active) | 20.7% | 49.8% | 23.2% | 79.4% | 15.3% | 9.61% (active) | 45.1% | 6.5% (active)
